The values that follow come from PubChem BioAssay (NCATS).

Structures are written as SMILES. Records with an inconclusive call do not appear. Activity calls are given as the source filed them. Calls come from the whole dose curve; as a rule, active = well fitted inhibition curve with a large enough effect; inconclusive = small, poorly fitted or top-dose-only effect; inactive = flat fitted curve, though single readings scatter.
Potency is the fitted concentration of half-maximal effect.

This assay relates to TAB109. The experiment in a line: qHTS profiling for inhibitors of Plasmodium falciparum proliferation (AID 504749).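 For activity, negative = inhibition: 0% = DMSO vehicle and full inhibition = artemisinin control.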 Note: nearly all actives have a fitted effect of over 60% in size. Particulars: P. falciparum in erythrocytes, SYBR Green DNA, 72 h; series mostly up to 12.8 µM; activity, negative = inhibition: at the top concentration. The method, boiled down:
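Quantitative HTS: compounds pinned into medium, infected erythrocytes added (0.3% parasitemia, 2.5% hematocrit), 72 h culture at 37 C under 5% CO2. Saponin/Triton lysis with SYBR Green I, overnight RT, then fluorescence read.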
With `CCO[C@H]1O[C@@H]([C@H](COCc2ccccc2)OCc2ccccc2)[C@@H](OCc2ccccc2)[C@H]1O`, the “activity, negative = inhibition” value is -5.74% (inactive).

`COc1cc(N[C@@H](C)CCCN)c2ncccc2c1`: the Potency is 1.78 µM (active).

Regarding `C=Cc1c(C)c2cc3nc(cc4[nH]c(cc5nc(cc1[nH]2)C(C)=C5CCC(=O)O)c(CCC(=O)OC)c4C)[C@@]1(C)C3=CC=C(C(=O)OC)[C@H]1C(=O)OC` (tested in a mixture with another compound), the Potency is 5.01 µM (active).

With `O=C(OC[C@@H](O)CO)c1ccccc1Nc1ccnc2cc(Cl)ccc12`, the “activity, negative = inhibition” value is 19.3% (inactive).

Take `CO[C@]1(NC(=O)[C@H](C(=O)O)c2ccc(O)cc2)C(=O)N2C(C(=O)O)=C(CSc3nnnn3C)CO[C@H]21`: the “activity, negative = inhibition” value was 2.97% (inactive).

As for `COc1ccc2c(c1)N(C[C@@H](C)CN(C)C)c1ccccc1S2`, the “activity, negative = inhibition” value was -21.3% (inactive).

Consider `CCC(=O)[C@@]1(C)[C@H](C)C[C@@H]2[C@@H]3CCC4=CC(=O)C=C[C@@]4(C)[C@H]3[C@H](O)C[C@]21C`, for which the “activity, negative = inhibition” value is -1.15% (inactive).

As for `CCC(C)(C)C(=O)O[C@@H]1C[C@H](C)C=C2C=C[C@H](C)[C@@H](CC[C@H]3C[C@@H](O)CC(=O)O3)[C@H]21`, the “activity, negative = inhibition” value is -15.4% (inactive).

As for `CC=C(/C(=C/C)c1ccc(O)cc1)c1ccc(O)cc1`, the “activity, negative = inhibition” value is -1.38% (inactive).

`CC1(C)S[C@@H]2[C@H](NC(=O)[C@@H](N)c3ccccc3)C(=O)N2[C@H]1C(=O)O[C@H]1OC(=O)c2ccccc21`: the “activity, negative = inhibition” value is 11.9% (inactive).
